Molecules are shown by their SMILES. Values joined by “and” are separate entries in the source; they are usually repeats but may differ in a detail not shown here. Identical values can stand only once. Results filed as inconclusive are left out. Active and inactive are the calls of the source. How the source made its calls: active means hit-call score of the fitted dose curve at least 0.9, where 1 is the maximum; inconclusive means response in the unintended direction; inactive means score below 0.9.

The test is described as follows: CCTE_Shafer_MEA_dev_LDH: CCTE's Lactate Dehydrogenase Assay for Cytotoxicity in the Neural Network Formation Assay, Shafer Lab (AID 2284068).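 Further: exposure for twelve days from plating with re-dosing on DIV 5 and 9.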 The protocol:
CCTE_Shafer_MEA_dev assay is conducted using Axion Biosystems 48 well microelectrode array (MEA) plates and Maestro recording system. Each well of the MEA plate contains a grid of 16 microelectrodes embedded in the culture surface. Electrically active cells, such as neurons, can be cultured over the electrodes, and electrical activity in these cells can be recorded extracellularly. The spontaneous firing of neurons is captured from each electrode on a microsecond timescale providing both temporally and spatially precise data. […] The CCTE_Shafer_MEA_dev assay uses primary cultures of rat cortical neurons. Recordings are made on days post-plating 5, 7, 9 and 12. As these cultures mature over time, neural networks develop functional activity and form cohesive networks in which electrical activity can be highly coordinated. CCTE_Shafer_MEA_dev_LDH is 1 of 19 assay components of the CCTE_Shafer_MEA_dev assay. It measures the lactate dehydrogenase enzyme activity using spectrophotometry.Data from the assay component CCTE_Shafer_MEA_dev_LDH was analyzed into 1 assay endpoint. This assay endpoint, CCTE_Shafer_MEA_dev_LDH, was analyzed in the positive analysis fitting direction relative to DMSO as the negative control and baseline of activity. Using a type of viability reporter, loss-of-signal activity can be used to understand cell viability.
On the day prior to culture, each well was coated thoroughly with 150 uL of 0.05% polyethyleneimine (PEI, Sigma Cat P3143) in 50 mM HEPES (Sigma Cat H7523) at a pH of 8. The plate was incubated at 37C for one hour. PEI was rinsed out with 500 uL of sterile water three times. Plates were stored at 4C until the day of culture. This culture was plated at a seeding density of 1.5 x 10^5 cells/well on a 48-well MEA plate, prepared as described above. Cells were administered via a 25 uL media/laminin ([…]; Sigma Cat L2020-1MG) drop directly onto the microelectrode array, as adding the cells with the laminin results in better attachment than pre-coating with laminin. After 2 hours, an additional 475 uL of cortical media was added and the cells returned to the incubator. Exposure starts at day 0 of plating and is continued over twelve days of network development until the experiment is terminated. Cells are fed with fresh medium on DIV 5 and 9, following the recordings on those days. The entire volume of media in the well is exchanged and any vehicle or compound treatment is renewed. Complete details are found in OP-NHEERL/ISTD/SBB/TJS/2015-03-r0 (available on request, email shafer.tim@epa.gov). Measurement of the electrical activity is non-invasive, and recordings can be made from the same plate over multiple different days of the culture. In cortical neurons, this allows for the measurement of extracellular action potentials over the period during which networks form in the MEA plate.
As for `NC(N)=Nc1nc(CSCCC(N)=NS(N)(=O)=O)cs1`, the molecule was called inactive.

What is called AC50 is the concentration giving half of the maximal activity seen. For `CNCCC(Oc1ccc(C(F)(F)F)cc1)c1ccccc1` (stereo not given), the AC50 was 2.08 µM (active). Turning to `C[C@@H]1C[C@H]2[C@@H]3CCC4=CC(=O)C=C[C@]4(C)[C@@]3(F)[C@@H](O)C[C@]2(C)[C@@]1(O)C(=O)CO`, the outcome was inactive. On to `CN(C)C(=O)C(CCN1CCC(O)(c2ccc(Cl)cc2)CC1)(c1ccccc1)c1ccccc1`, for which the AC50 is 4.19 µM (active) and 2.7 µM (active) and 2.94 µM (active). Turning to `[Cl-].[Cl-].[NH2-].[NH2-].[Pt+4]`, the AC50 was 81 µM (active). Regarding `CC[C@H](C)C(=O)O[C@H]1CCC=C2C=C[C@H](C)[C@H](CC[C@@H]3C[C@@H](O)CC(=O)O3)[C@H]21`, the AC50 is 0.215 µM (active). As for `COc1ccc2cc3[n+](cc2c1OC)CCc1cc2c(cc1-3)OCO2`, the AC50 was 0.0881 µM (active).

For `c1ccc2cc3c4ccccc4c4ccccc4c3cc2c1`, the AC50 is 2.33 µM (active). As to `c1cc2ccc3ccc4ccc5cccc6c(c1)c2c3c4c56`, the call was inactive. Still for that read-out and setting: the value for `CC1(C)S[C@@H]2[C@H](NC(=O)[C@H](N)c3ccccc3)C(=O)N2[C@H]1C(=O)O` was “inactive”. `CC1(C)S[C@@H]2[C@H](NC(=O)[C@H](N)c3ccc(O)cc3)C(=O)N2[C@H]1C(=O)O`: the molecule was classed as inactive. Take `CC(C)(C)NCC(O)c1cc(O)cc(O)c1` (stereo not given): the outcome was inactive. Take `Cc1c(O)cccc1C(=O)N[C@@H](CSc1ccccc1)[C@H](O)CN1C[C@H]2CCCC[C@H]2C[C@H]1C(=O)NC(C)(C)C`: the AC50 is 7.06 µM (active). With `CN(C)CCC(c1ccc(Cl)cc1)c1ccccn1` (stereo not given), the molecule was called inactive. As for `C[C@H](CS)C(=O)N1CCC[C@H]1C(=O)O`, the outcome was inactive.

The record behind these values is PubChem BioAssay (EPA / NIEHS).
